Measured values published in PubChem BioAssay (NCATS).
Where “and” joins values, the source holds several entries; their conditions need not be identical. Equal values may be shown once. Records with an inconclusive call do not appear. Calls of active or inactive are those of the source. Unless noted, calls come from the whole dose curve; as a rule, active = well fitted curve in the direction sought with a large enough effect; inconclusive = small, poorly fitted or top-dose-only effect, or another doubt; inactive = no such curve, though single readings can be large; an effect the other way counts as inactive or inconclusive.

How the values were obtained:
[1] = Cell Viability - Jurkat (AID 426;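 active = dose-dependent loss of cell ATP signal giving a full or clear fitted curve, ranked by lower potency value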; note: potency is the fitted concentration of half-maximal effect); conditions: qHTS
Summary of the method: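 Jurkat (clone E6-1, human T-cell leukemia) cells, 5000/well in complete medium, were exposed to compound for 40 hr at 37 °C. Viability was read as intracellular ATP by CellTiter-Glo luminescence; AC50 came from Hill fits of concentration-response data.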

[2] = Cell Viability - Mesenchymal (AID 546); conditions: mesenchymal cells viability, qHTS; series mostly up to 91.7 µM;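 note: cells exposed to compound for 40 hours before reading; 0% = DMSO only and -100% = 100 µM tamoxifen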
Summary of the method: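 Normal human renal glomerulus-derived kidney mesenchymal cells, 1000 per well in complete medium, were treated with compounds for 40 hr at 37 °C. Viability was read as intracellular ATP by CellTiter-Glo luminescence; AC50 values came from Hill-equation fits of qHTS concentration-response data.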

[3] = Cellular Toxicity (caspase-3) NIH 3T3 (AID 666); conditions: NIH 3T3 caspase-3 activation, apoptosis/toxicity; series mostly up to 92.2 µM;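 note: caspase signal read after 16 h compound exposure; 0% = DMSO basal and 100% = 100 µM tamoxifen stimulation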
Summary of the method: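 Mouse NIH 3T3 fibroblasts (1000 cells/well) were treated with compound for 16 hr at 37°C in complete medium; caspase-3/7 activity was read by Caspase-Glo luminescence. Normalized to DMSO and 100 uM tamoxifen; AC50 from Hill fits.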

[4] = MultiTox-Fluor Cytotoxicity Assay - LYMP1-002 - Live Cells (AID 955); conditions: LYMP1-002 lymphoblastoid live-cell protease fluorescence viability; series mostly up to 46.1 µM; note: % is set by controls: 0 for no effect and ±100 for the full control effect
Summary of the method: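 Human lymphoblastoid LYMP1-002 cells, 2500/well in complete medium, rested 5 hr at 37 C, then exposed to compounds for 16 hr at 37 C. Live-cell protease cleavage of GF-AFC read by fluorescence (Ex/Em 405/510) after 60 min at room temperature; AC50 from Hill fits.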

[5] = Cell Viability - LYMP2-016 (AID 984); conditions: LYMP2-016 lymphoblastoid cell viability, qHTS; series mostly up to 92.2 µM; note: nearly all actives have a fitted effect of over 55% in size; note: potency is the fitted concentration of half-maximal effect
Summary of the method: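 Cells were seeded at 2500 per well and rested 5 hr before a 24 hr compound exposure at 37 C. Viability was then gauged as cellular ATP by luciferase luminescence, with AC50 values fitted to the Hill equation.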

[6] = Cell Viability - LYMP1-002 - Assay at 24 hr (AID 993); conditions: LYMP1-002 lymphoblastoid cells viability; series mostly up to 92.2 µM; note: % is set by controls: 0 for no effect and ±100 for the full control effect
Summary of the method: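 Human lymphoblastoid LYMP1-002 cells, 2500/well in complete medium, were treated with compounds for 24 h at 37 C; intracellular ATP was read by CellTiter-Glo luminescence. AC50 values came from Hill-equation fits of qHTS concentration-response data.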

[7] = molecular target: Vitamin D3 receptor (Homo sapiens) (UniProt P11473); test: qHTS assay for small molecule agonists of vitamin D receptor signaling (AID 588543; calls by dose curve;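 note: 0% = DMSO basal and 100% = reference agonist control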); conditions: HEK293T VDR-UAS-bla, beta-lactamase ratio, 16 h; series mostly up to 76.8 µM
Summary of the method: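 Reporter cells (HEK293T, VDR-UAS-bla) were seeded in medium with 2% charcoal-stripped serum and incubated 5 h, then compounds in concentration series were added for 16 h at 37 °C. Stimulation was scaled between DMSO basal and 50 nM 1α,25-dihydroxyvitamin D3.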

[8] = qHTS assay for small molecule disruptors of the mitochondrial membrane potential - 5 hr assay (AID 651755; calls by dose curve; note: nearly all actives have a fitted effect of over 40% in size; note: potency is the fitted concentration of half-maximal effect); conditions: JC-1-type ratio dye; series mostly up to 92.2 µM
Summary of the method: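 HepG2 cells, attached overnight at 37C, were exposed to compound or DMSO for 5 hr at 37C, 5% CO2. Mito-MPS dye was then added for 30 min, and fluorescence read at 490/535 nm (monomers) and 540/590 nm (aggregates).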

[9] = molecular target: Peroxisome proliferator-activated receptor alpha (Homo sapiens) (UniProt Q07869); test: qHTS assay for small molecule agonists of the peroxisome proliferator-activated receptor alpha (PPARalpha) signaling pathway (AID 651778); conditions: PathHunter PPARalpha complementation, chemiluminescence, 6 h; hits give high values; note: % of control where 0% means no effect
Summary of the method: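 Cells plated at 2,000/well and held overnight at 37 C, 5% CO2, then compound added by pin tool for 6 hr; after PathHunter detection reagent and 60 min at room temperature, chemiluminescence from enzyme complementation was read.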

[10] = molecular target: Nuclear receptor ROR-gamma (Homo sapiens) (UniProt P51449); test: qHTS assay for small molecule antagonists of the retinoid-related orphan receptor gamma (ROR-gamma) signaling pathway (AID 651802); conditions: ROR-gamma antagonist cell reporter assay; series mostly up to 92.2 µM; note: nearly all actives have a fitted effect of over 60% in size; note: potency is the fitted concentration of half-maximal effect
Summary of the method: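 CHO cells carrying TET-inducible ROR-gamma and an ROR response element–luciferase reporter were exposed to compound, then induced with doxycycline. After 16hr at 37C, luminescence was read; lower signal indicates antagonism.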

[11] = qHTS assay for small molecule antagonists of the retinoid-related orphan receptor gamma (ROR-gamma) signaling pathway - cell viability counter screen (AID 720652; active = well fitted curve in the direction sought with a large enough effect in the repeat runs; an effect the other way counts as inactive or inconclusive;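 note: compound exposure lasted 16 hr before ATP read; % is set by controls: 0 for no effect and ±100 for the full control effect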); conditions: RORgamma reporter cell line viability counter screen; series mostly up to 92.2 µM
Summary of the method: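 Counter screen in CHO cells carrying TET-inducible ROR-gamma and an ROR response element-luciferase reporter; cells plated 5 hr, compound pinned, doxycycline added, then 16 hr at 37 C. Viability read as intracellular ATP by CellTiter-Glo luminescence.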

[12] = qHTS assay for small molecule agonists of the antioxidant response element (ARE) signaling pathway measured by Nrf2-dependant transcriptional activity - cell viability counter screen (AID 720653; active = well fitted curve in the direction sought with a large enough effect in the repeat runs; an effect the other way counts as inactive or inconclusive; note: % is set by controls: 0 for no effect and ±100 for the full control effect); conditions: ARE-bla HepG2 viability, CellTiter-Glo ATP luminescence, 16 h; hits give low values
Summary of the method: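 ARE-bla HepG2 cells (2,000/well) rested 5 hrs at 37C/5% CO2, then exposed to compounds in DMSO for 16 hrs. Viability was read in the same wells as intracellular ATP by luminescence, 30 min at room temperature after reagent addition.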

[13] = qHTS assay for cell viability of the p53RE-bla HCT-116 cell line (AID 743292); conditions: p53RE-bla HCT-116 viability, ATP luminescence, 16 h; series mostly up to 95 µM; note: % is set by controls: 0 for no effect and ±100 for the full control effect; nearly all actives have a fitted effect of over 55% in size
Summary of the method: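 Readout: CellTiter-Glo luminescence after 30 min RT. Treatment: compounds in DMSO, 16 h, 37 C. Cells: CellSensor p53RE-bla HCT-116, 4,000/well, preincubated 5 h.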

[14] = molecular target: Nuclear receptor subfamily 1 group I member 2 (Rattus norvegicus) (UniProt Q9R1A7); test: qHTS assay for small molecule activators of the rat pregnane X receptor (rPXR) signaling pathway (AID 651751; call rule not given here; note: 0% is about no effect); conditions: rPXR reporter cells, luciferase (One-Glo), 24 h
[15] = Cell Viability - NIH 3T3 (AID 541); conditions: NIH 3T3 cell viability, qHTS; activity change, negative = cytotoxicity: at 92.2 µM (top of the series); note: nearly all actives have a fitted effect of over 25% in size; note: potency is the fitted concentration of half-maximal effect;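 for activity change, negative = cytotoxicity: plate controls were DMSO alone for no effect and tamoxifen positive control for full effect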
Summary of the method: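 NIH 3T3 mouse embryo fibroblasts (1000 cells/well) were plated in complete medium and treated with compound for 40 hr at 37 °C. Viability was read as intracellular ATP by CellTiter-Glo luminescence; AC50 values came from Hill-equation fits of concentration-response data.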

[16] = Cellular Toxicity (caspase-3) MRC-5 (AID 659); conditions: MRC-5 cells, luminescence, normalized: DMSO 0%, 10 µM staurosporine 100%; series mostly up to 91.7 µM
Summary of the method: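 Luminescence from caspase-cleaved aminoluciferin substrate (Caspase-Glo 3/7, 1 hr RT) reports caspase 3/7 activity in MRC-5 lung fibroblasts after 16 hr compound exposure. Normalized to DMSO basal and 10 uM staurosporine as 100%; AC50 from Hill fits.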

[17] = MultiTox-Fluor Cytotoxicity Assay - LYMP1-001 - Dead Cells (AID 946); conditions: LYMP1-001 lymphoblastoid cells, dead-cell protease fluorescence; series mostly up to 92.2 µM;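 note: 0% = DMSO and 100% = tetraoctylammonium bromide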
Summary of the method: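 AC50 from Hill fit of concentration-response; data normalized to DMSO (basal) and 15 uM tetraoctylammonium bromide (100%). LYMP1-001 lymphoblastoid cells, 2500/well, 16 hr compound at 37 C; dead-cell protease fluorescence, Ex/Em 485/520.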

[18] = Cell Viability - LYMP1-003 - Assay at 24 hr (AID 963); conditions: LYMP1-003 lymphoblastoid cell viability; series mostly up to 92.2 µM;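 note: plate controls were DMSO only for no effect and tetraoctylammonium bromide positive control for full effect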
Summary of the method: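 Human lymphoblastoid LYMP1-003 cells (2500/well) were rested 5 hr at 37 C, then exposed to compounds in complete medium for 24 hr at 37 C. Cellular ATP was quantified by CellTiter-Glo luminescence, and AC50 values came from Hill fits of concentration-response data.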

[19] = Cell Viability - LYMP2-015 (AID 971); conditions: LYMP2-015 lymphoblastoid cell viability; series mostly up to 92.2 µM;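 note: 0% = DMSO only and full effect = 92 µM tetraoctylammonium bromide; nearly all actives have a fitted effect of over 55% in size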
Summary of the method: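 Human lymphoblastoid cells (2500/well) in complete medium were preincubated 5 hr at 37 C, then compound-treated 24 hr at 37 C. Intracellular ATP was read by CellTiter-Glo luminescence after 30 min at room temperature; AC50 came from Hill-equation concentration-response fits.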

[20] = Cell Viability - LYMP2-024 (AID 988); conditions: LYMP2-024 lymphoblastoid cell viability; series mostly up to 92.2 µM; note: nearly all actives have a fitted effect of over 60% in size; note: potency is the fitted concentration of half-maximal effect;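 for activity change, negative = cytotoxicity: plate controls were DMSO only for no effect and 92 µM tetraoctylammonium bromide for full effect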
Summary of the method: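 Human lymphoblastoid cells (2500/well) in complete medium were preincubated 5 hr at 37 C, then exposed to compounds for 24 hr at 37 C. Intracellular ATP was read by CellTiter-Glo luminescence; AC50 from Hill-equation fits of concentration-response data.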

Chain of Nuclear receptor ROR-gamma (Homo sapiens) (P51449 whole entry, looked up): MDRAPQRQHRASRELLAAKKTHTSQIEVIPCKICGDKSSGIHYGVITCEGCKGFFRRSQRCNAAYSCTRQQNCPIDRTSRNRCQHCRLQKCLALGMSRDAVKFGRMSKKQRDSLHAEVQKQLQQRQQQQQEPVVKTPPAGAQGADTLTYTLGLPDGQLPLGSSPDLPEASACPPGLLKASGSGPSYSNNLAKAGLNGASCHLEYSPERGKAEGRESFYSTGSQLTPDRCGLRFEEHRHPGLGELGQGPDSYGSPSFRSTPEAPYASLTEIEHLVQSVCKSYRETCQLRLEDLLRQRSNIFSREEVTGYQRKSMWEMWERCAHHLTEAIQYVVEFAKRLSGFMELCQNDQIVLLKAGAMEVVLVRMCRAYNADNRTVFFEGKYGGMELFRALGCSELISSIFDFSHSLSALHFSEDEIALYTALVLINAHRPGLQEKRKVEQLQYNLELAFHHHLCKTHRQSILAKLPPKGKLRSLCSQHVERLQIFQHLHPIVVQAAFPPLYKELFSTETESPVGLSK
Chain of Vitamin D3 receptor (Homo sapiens) (P11473 whole entry, looked up): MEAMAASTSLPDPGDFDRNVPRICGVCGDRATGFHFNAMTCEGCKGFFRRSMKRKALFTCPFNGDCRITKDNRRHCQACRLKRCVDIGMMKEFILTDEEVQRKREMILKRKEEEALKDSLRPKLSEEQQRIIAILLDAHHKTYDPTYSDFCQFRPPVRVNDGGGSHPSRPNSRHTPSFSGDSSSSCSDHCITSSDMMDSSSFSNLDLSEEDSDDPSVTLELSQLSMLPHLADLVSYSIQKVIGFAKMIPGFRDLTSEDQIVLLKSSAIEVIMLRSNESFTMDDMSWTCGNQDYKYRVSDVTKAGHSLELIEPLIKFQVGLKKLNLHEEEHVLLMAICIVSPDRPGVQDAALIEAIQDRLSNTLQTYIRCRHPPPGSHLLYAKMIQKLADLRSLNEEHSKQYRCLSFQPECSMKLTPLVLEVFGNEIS
Chain of Nuclear receptor subfamily 1 group I member 2 (Rattus norvegicus) (Q9R1A7 whole entry, looked up): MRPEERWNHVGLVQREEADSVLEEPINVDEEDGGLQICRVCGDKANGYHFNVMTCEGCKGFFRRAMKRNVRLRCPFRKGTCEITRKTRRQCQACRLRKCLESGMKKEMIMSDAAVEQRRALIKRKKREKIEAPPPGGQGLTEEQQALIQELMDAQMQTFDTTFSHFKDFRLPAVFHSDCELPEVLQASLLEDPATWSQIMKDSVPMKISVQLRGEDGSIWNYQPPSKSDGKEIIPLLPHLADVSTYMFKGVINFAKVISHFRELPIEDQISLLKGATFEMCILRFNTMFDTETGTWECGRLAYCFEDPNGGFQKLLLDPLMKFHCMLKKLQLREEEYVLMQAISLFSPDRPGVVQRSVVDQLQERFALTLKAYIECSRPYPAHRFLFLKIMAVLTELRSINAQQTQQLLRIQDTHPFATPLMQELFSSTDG
Chain of Peroxisome proliferator-activated receptor alpha (Homo sapiens) (Q07869 whole entry, looked up): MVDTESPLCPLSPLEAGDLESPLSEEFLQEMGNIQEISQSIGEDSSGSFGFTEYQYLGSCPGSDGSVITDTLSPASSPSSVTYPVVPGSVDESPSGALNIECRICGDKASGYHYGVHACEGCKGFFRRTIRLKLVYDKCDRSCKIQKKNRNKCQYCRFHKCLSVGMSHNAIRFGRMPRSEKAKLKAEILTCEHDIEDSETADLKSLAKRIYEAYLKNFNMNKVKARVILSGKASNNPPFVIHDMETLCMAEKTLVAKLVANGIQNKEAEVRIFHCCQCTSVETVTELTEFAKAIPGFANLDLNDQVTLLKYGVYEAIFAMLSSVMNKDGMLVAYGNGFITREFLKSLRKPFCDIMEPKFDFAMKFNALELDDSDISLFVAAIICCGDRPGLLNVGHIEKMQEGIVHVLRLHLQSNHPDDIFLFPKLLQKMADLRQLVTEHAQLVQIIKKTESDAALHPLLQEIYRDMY

C=CCCC#N
inactive: Potency [1] > 92 µM | Potency [2] | Potency [3] | outcome [4] | Potency [5] | Potency [6] | outcome [7] | Potency [8] | max response [9] -3.78% | Potency [10] | Potency [11] | max response [12] -16.2% | Potency [13] | max response [14] -6.54%

O=C(O)C(Br)Br
inactive: Potency [15] | Potency [2] | outcome [16] | Potency [3] | outcome [17] | outcome [4] | outcome [18] | Potency [19] | Potency [20] | Potency [6] | Potency [8] | max response [9] 14.7% | Potency [10] | Potency [11] | max response [12] -17.6% | Potency [13] | max response [14] 1.77%

Nc1cc(Cl)cc(C(=O)O)c1Cl
inactive: Potency [1] > 92 µM | Potency [15] | Potency [2] | outcome [16] | Potency [3] | outcome [17] | outcome [4] | outcome [18] | Potency [19] | Potency [5] | Potency [20] | Potency [6] | outcome [7] | Potency [8] | max response [9] 9.46% and -1.59% | Potency [10] | Potency [11] | max response [12] -8.07% and -24.7% | Potency [13] | max response [14] 3.15% and -3.28%

C(CCOCC1CO1)COCC1CO1 (stereo not drawn)
inactive: Potency [15] | Potency [2] | outcome [16] | Potency [3] | Potency [19] | Potency [5] | Potency [6] | outcome [7] | Potency [8] | max response [9] -0.765% | Potency [10] | Potency [11] | max response [12] 15.2% | Potency [13] | max response [14] 2.78%

CN(C)c1ccc(N)cc1
active: Potency [1] 72.8 µM | activity change, negative = cytotoxicity [15] -87% | Potency [5] 79.4 µM | Potency [20] 50.1 µM | Potency [8] 29.8 µM
inactive: Potency [2] | outcome [16] | Potency [3] | outcome [17] | outcome [7] | max response [9] 11.3% | max response [12] -16.3% | Potency [13]

CN(C)c1ccc(N(C)C)cc1
inactive: Potency [2] | outcome [16] | Potency [3] | outcome [4] | outcome [18] | Potency [6] | Potency [8] | max response [9] -4.1% | Potency [10] | max response [12] -11.4% | Potency [13]
active: Potency [20] 50.1 µM

O=[N+]([O-])c1ccccc1CCl
active: Potency [15] 12.6 µM | Potency [10] 42.2 µM
inactive: Potency [2] | outcome [16] | Potency [3] | outcome [17] | outcome [4] | outcome [18] | Potency [6] | outcome [7] | Potency [8] | max response [9] -1.86% | max response [12] -9.56% | Potency [13] | max response [14] 5.58%

Cc1cc(C)cc(OP(=O)(Oc2cc(C)cc(C)c2)Oc2cc(C)cc(C)c2)c1
inactive: Potency [2] | outcome [16] | outcome [4] | outcome [18] | Potency [5] | Potency [20] | Potency [6] | outcome [7] | max response [9] -0.353% | max response [12] -9.8% | Potency [13]
active: Potency [10] 26.6 µM
